LEDGF integ inh = blocks HIV-1 LEDGF/p75-dependent DNA integration | TR-FRET IN-LEDGF/p75 DNA integration, Eu/Cy5 | inhibition, % at 3.7 µM | 370,000 tested, 0.64% active | AID 743269;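 active = inhibition above the screen-wide mean plus 3 SD, cut at about 13% in these data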;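 note: signal is the Cy5 over europium emission ratio at 671 and 618 nm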
PRMT1 inh = inhibitors of human PRMT1; recombinant PRMT1, activity-based probe fluorescence polarization; inhibition, % at 2.79 µM; AID 652257; 370,000 tested, 1.3% active;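 active = inhibition above about 21% made by adding two undisclosed values, limit read from the data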
Target sequence (Q99873 whole entry, looked up): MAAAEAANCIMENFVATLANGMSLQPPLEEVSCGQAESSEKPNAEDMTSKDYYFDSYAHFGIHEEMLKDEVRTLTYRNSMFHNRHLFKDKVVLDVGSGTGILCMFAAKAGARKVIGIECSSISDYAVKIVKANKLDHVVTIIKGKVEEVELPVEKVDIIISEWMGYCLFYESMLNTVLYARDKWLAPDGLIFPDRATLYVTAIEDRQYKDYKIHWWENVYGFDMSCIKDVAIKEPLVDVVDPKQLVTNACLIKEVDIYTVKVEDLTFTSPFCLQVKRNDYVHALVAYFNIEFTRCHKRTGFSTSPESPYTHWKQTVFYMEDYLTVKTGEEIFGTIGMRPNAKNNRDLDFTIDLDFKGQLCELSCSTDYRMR
rCAG binder-1 = r(CAG) repeat RNA binding; TO-PRO-1 dye displacement fluorescence; inhibition, % at 3 µM; 370,000 tested, 1.3% active; AID 651821;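 active = inhibition above the plate cutoff, the mean of all test compounds on that plate plus 3 SD, cut at about 35% in these data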;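 note: higher means more dye released from RNA so lower well fluorescence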
ABHD5 PLIN5 PPI = ABHD5-PLIN5 protein interaction inhibition; AID 602281; Q00G26+Q8WTS1; Split G. princeps luciferase complementation, luminescence, 4 h; inhibition, % at 4 µM; 360,000 tested, 0.78% active;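 active = inhibition above the mean inhibition across every tested compound plus 3 SD, cut at about 22% in these data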
UHRF1 binding = blocks human UHRF1 binding to methylated DNA | UHRF1 binding to methylated oligo, TR-FRET | inhibition, % at 4.4 µM | 370,000 tested, 0.75% active; in the data active = inhibition above about 21%;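 note: UHRF1 SRA domain binding a hemimethylated CpG hairpin DNA probe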
MBD2 DNA inh = blocks human MBD2 binding to methylated DNA | TR-FRET, MBD2 binding to methylated oligonucleotide | inhibition, % at 4.4 µM | 370,000 tested, 0.31% active; in the data active = inhibition above about 13%
rCAG bind conf = r(CAG) RNA repeat binding, confirmation. shares compounds with rCAG binder-1. TO-PRO-1 dye displacement fluorescence. inhibition, % at 3 µM. 4,300 tested, 70% active;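 active = inhibition above a per-plate cutoff, the mean inhibition of sample wells plus 3 SD, cut at about 35% in these data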;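 note: loss of TO-PRO-1 fluorescence as compound displaces dye from 1x1 AA loop RNA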
DNA CAG counter = disrupts DNA CAG TO-PRO-1 complex, flagging rCAG hits; shares compounds with rCAG binder-1; d(CAG) DNA oligo TO-PRO-1 dye displacement, fluorescence; inhibition, % at 3 µM; 4,300 tested, 94% active; AID 652068;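 active = inhibition above its plate's cutoff, the mean test-well inhibition plus 3 SD, cut at about 4.8% in these data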;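 note: hits displace the dye from DNA and so lower well fluorescence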
DNA CAG DR = counter-screen for rCAG binders: inhibitors of DNA CAG TO-PRO-1 complex. shares compounds with rCAG binder-1. DNA CAG/GTC duplex TO-PRO-1 dye displacement fluorescence. IC50, µM. 250 tested, 20% active; in the data active = IC50 below about 10 µM
dCAG TOPRO ctr = counter-screen for rCAG binders: DNA CAG TO-PRO-1 complex inhibitors, late stage | shares compounds with rCAG binder-1 | d(CAG) DNA duplex TO-PRO-1 dye displacement, fluorescence | IC50, µM | 30 tested, 80% active
rCAG binder-2 = r(CAG) repeat RNA binding, TO-PRO-1 displacement | shares compounds with rCAG binder-1 | r(CAG) RNA TO-PRO-1 dye displacement, fluorescence | IC50, µM | 30 tested, 100% active
Large screens that a line does not name were inactive (follow-up assays come after a bar, where shown). Most compounds without a hit are left out; they make up all but 4.1% or so of the library. Unless noted, the rule behind the calls is not given here.

COCC(=O)N1CCC(C(=O)NC2CCCc3ccccc32)CC1 (configuration not stated)	none (no result: ABHD5 PLIN5 PPI)
COc1ccc(CNC(=O)C2CCCN(c3nc4ccccc4o3)C2)cc1 (configuration not stated)	none (no result: ABHD5 PLIN5 PPI)
C/C(=N\N=C(/N)SC1CC(=O)N(c2cccc(Cl)c2)C1=O)c1cccs1 (configuration not stated)	rCAG binder-1 53.9 | rCAG bind conf 72.6 | DNA CAG counter 28.6 | DNA CAG DR inactive
CCOC(=O)c1c(NC(C)=O)sc(/C(C)=N/Nc2ccc(C(=O)O)cc2)c1C	rCAG binder-1 40.0 | rCAG bind conf inactive | DNA CAG counter inactive
Cn1ncc2c(Nc3ccc(O)cc3)nc(Cl)nc21	none
CC(C)NC(=O)N(C)C[C@H]1OCc2cn(nn2)CCCC(=O)N([C@H](C)CO)C[C@@H]1C	none (no result: ABHD5 PLIN5 PPI)
CCc1ccc(CCNC(=O)OCCCN2CCC3(CCC(C)CC3)C2=O)cc1 (configuration not stated)	none (no result: ABHD5 PLIN5 PPI)
O=C(O)C1=C2C(=O)Nc3cccc(c32)C2(C1)C(=O)Nc1ccccc12 (configuration not stated)	rCAG binder-1 39.2 | rCAG bind conf 58.8 | DNA CAG counter 21.5
CC(=O)Nc1ccc(-c2nc3cc(Cl)ccc3o2)cc1	none
C=CCN(C)CC#Cc1ccccc1C	none (no result: ABHD5 PLIN5 PPI)
COc1cc(C)c(C(=O)Oc2cc(C)c(C(=O)O)c(O)c2C)c(O)c1C	rCAG binder-1 87 | rCAG bind conf 84 | DNA CAG counter 52
Cc1nn(-c2ccccc2)c2nc(-c3ccco3)cc(C(=O)O)c12	LEDGF integ inh 16.4, rCAG binder-1 54.0 | rCAG bind conf 71.0 | DNA CAG counter 26.6 | DNA CAG DR 4.28 | dCAG TOPRO ctr 6.08 | rCAG binder-2 2.51
COc1ccc(Cc2nnc(SCC(=O)Nc3cc(Cl)ccc3C)[nH]c2=O)cc1	rCAG binder-1 45.3 | rCAG bind conf 36.5 | DNA CAG counter 8.2
Cc1ccccc1CS(=O)(=O)Cc1ccc(C(=O)Nc2ccc(F)cc2)o1	none (no result: ABHD5 PLIN5 PPI)
OCC1OC(C(N=Nc2ccccc2)=NNc2ccccc2)C(O)C1O (configuration not stated)	none (no result: ABHD5 PLIN5 PPI)
CCC(Sc1nc(-c2ccccc2)cc(=O)[nH]1)C(=O)O (configuration not stated)	none
O=C(N/N=C/c1ccc([N+](=O)[O-])o1)c1cn(-c2ccccc2)nc1-c1ccccc1	rCAG binder-1 39 | rCAG bind conf inactive | DNA CAG counter 10
COc1ccc2oc(/C=C/N(C)C)c(C(=O)c3ccc(Cl)cc3)c2c1	rCAG binder-1 40 | rCAG bind conf inactive | DNA CAG counter 9.7
Cc1cc(N2C(=O)C(O)=C(C(=O)c3cc4ccccc4o3)C2c2ccc(OC(C)C)cc2)no1 (configuration not stated)	none
S=c1[nH]nc(-c2ccccc2Cl)n1/N=C/C=C/c1ccco1	none
NS(=O)(=O)c1ccc(N=Nc2c(=O)[nH]n3c(=O)c4c([nH]c23)CCCC4)cc1	none
O=C(N=Nc1c(O)[nH]c2ccccc12)c1ccccc1NS(=O)(=O)c1cccs1	rCAG binder-1 65 | rCAG bind conf 41 | DNA CAG counter 15
Cc1ccc(N2NC(=O)/C(=C/c3ccc(-c4ccc(Cl)c(C(=O)O)c4)o3)C2=O)cc1C	none
COc1cc(/C=C(\C(=O)O)c2ccc(S(=O)(=O)N3CCCC3)s2)ccc1OCCC(C)C	rCAG binder-1 72 | rCAG bind conf 57 | DNA CAG counter 20
Cc1ccc(C)c(OCC(=O)Nc2ccc(S(=O)(=O)Nc3onc(C)c3C)cc2)c1	rCAG binder-1 47.6 | rCAG bind conf 46.1 | DNA CAG counter 12.5
S=c1[nH]nc(-c2cccnc2)n1C1CCCCC1	none
CCOc1ccc(-n2c(SCC(=O)Nc3ccc(S(=O)(=O)Nc4cc(C)nc(C)n4)cc3)nnc2-c2ccco2)cc1	rCAG binder-1 40.4 (no result: ABHD5 PLIN5 PPI) | rCAG bind conf 39.7 | DNA CAG counter 13.9
COc1cc(/C=C2\SC(=S)N(NC(=O)c3ccccc3OC)C2=O)ccc1O	rCAG binder-1 58 | rCAG bind conf 51 | DNA CAG counter 19
O=C(O)c1cccc(NC(=S)N/N=C/c2ccccc2OCc2ccc(Br)cc2)c1	rCAG binder-1 80 | rCAG bind conf 85 | DNA CAG counter 55
CCCCCCCCCCCCCCCCCCNc1ccn(C2OC(COP(=O)(O)OCC3OC(n4cc(F)c(=O)[nH]c4=O)CC3O)C(O)C2O)c(=O)n1 (configuration not stated)	rCAG binder-1 55 | rCAG bind conf 61 | DNA CAG counter 36
Clc1cccc(-c2nc(-c3ccc(-c4nn[nH]n4)cc3)no2)c1	rCAG binder-1 36 | rCAG bind conf 62 | DNA CAG counter 19 | DNA CAG DR inactive
CCOc1cc(NC(=O)c2ccco2)c(OCC)cc1NC(=O)c1ccco1	none
CC(=O)O[C@H]1CC[C@]2(C)C3CC[C@]4(C)[C@@H]([C@H](C)/C=C/[C@H](C)C(C)C)CC[C@H]4[C@@]34C=C[C@]2(C1)N(C(=O)c1ccccc1)O4 (some centres not stated)	none (no result: ABHD5 PLIN5 PPI)
COc1ccc(/C=C(\CC(=O)O)c2nc3ccccc3s2)cc1O	none
Cc1ccc(O)c(N=CC2=C(O)c3ccccc3C2=O)c1	rCAG binder-1 51 | rCAG bind conf 42 | DNA CAG counter 18
O=C(COc1ccccc1/C=C1\SC(=S)NC1=O)Nc1ccc(F)cc1	rCAG binder-1 39 | rCAG bind conf 71 | DNA CAG counter 32 | DNA CAG DR inactive | dCAG TOPRO ctr 2.8 | rCAG binder-2 1.1
C#CCNc1cccc2c1S(=O)(=O)N[C@H](C)CO2	none (no result: ABHD5 PLIN5 PPI)
Fc1ccc(C2=Nn3c(nnc3C3CCCCC3)SC2)cc1	none (no result: ABHD5 PLIN5 PPI)
COc1ccccc1CCn1cnc(-c2ccc(OC)c(OC)c2)c1CC(C)C	none (no result: ABHD5 PLIN5 PPI)
O=C(O)c1ccccc1-c1ccccc1C(=O)Nc1ccc2c(c1)[nH]c(=O)c1ccccc12	rCAG binder-1 68 | rCAG bind conf 62 | DNA CAG counter 27
Cc1cc(NS(=O)(=O)c2ccc(NC(=O)CSc3nnc(-c4ccco4)n3-c3ccc(Cl)cc3)cc2)nc(C)n1	rCAG binder-1 45.9 (no result: ABHD5 PLIN5 PPI) | rCAG bind conf inactive | DNA CAG counter 12.2

Screens as filed in PubChem BioAssay.
